The text below walks through data of PubChem BioAssay (Tox21).

Several values for one entry are separate records, joined by “and”; a condition that tells them apart may be missing. Equal entries are not always repeated. Inconclusive results are not listed. A call without a number means that no potency is given here. A structure can be active in one record and inactive in another. Activity calls are given as the source filed them. Calls follow the shape of the dose curve; as a rule, active = well fitted cell-killing curve with a large enough effect in the repeat runs; inconclusive = weak or mixed curves, or effect the other way; inactive = no such curve, though single readings can be large or run the other way.
Potency is read from the fitted curve at half-maximal effect.

The nature of the assay: Caspase-3/7 induction in CHO-K1 cells by small molecules, qHTS cell viability counter screen (AID 1346979). Also: nearly all actives have a fitted effect of over 35% in size. The conditions noted are these: CellTiter-Fluor fluorescence, 17 h; series mostly up to 92.4 µM. The procedure, abridged: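 Multiplexed with Caspase-Glo 3/7 in CHO-K1 cells, this counter screen added CellTiter-Fluor after 16hr of compound exposure and recorded fluorescence 1hr later.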
On to `CCOCCOCCO`, for which the Potency result was “inactive”.
For `CC1=CCC(C(C)(C)O)CC1` (stereo not drawn), the Potency entry is “inactive”.
For `CC(=O)Oc1ccccc1C(=O)Nc1ncc([N+](=O)[O-])s1`, the Potency is 12.4 µM (active) and 18.8 µM (active).
With `CC(=O)c1ccccn1` the entry was “inactive”; with `Cc1cccc(N(C)C(=S)Oc2ccc3ccccc3c2)c1`, “inactive”; with `NC=O`, “inactive”.
With `COc1ccc(OC)c(C(O)CNC(=O)CN)c1` (stereo not drawn) the entry was “inactive”.
Under `O=CCCCC=O` stands “inactive”; under `COc1ccc(C(=O)CC(=O)c2ccc(C(C)(C)C)cc2)cc1`, “inactive”; under `Cc1[nH]c(=O)c(C#N)cc1-c1ccncc1`, “inactive”.
On to `CNCCCC12CCC(c3ccccc31)c1ccccc12`, for which the Potency is 61.1 µM (active) and inactive.
With `C#C[C@]1(O)CC[C@H]2[C@@H]3CCC4=Cc5oncc5C[C@]4(C)[C@H]3CC[C@@]21C` the figure was 43.3 µM (active) and 26.6 µM (active); with `Nc1ncnc2nc[nH]c12`, “inactive”.
With `O=C(COc1ccc(Cl)cc1)N1CCN(Cc2ccc3c(c2)OCO3)CC1` the entry was “inactive”; with `Cc1c(C(N)=O)cc([N+](=O)[O-])cc1[N+](=O)[O-]`, “inactive”; with `O=Cc1ccccc1O`, “inactive”.
On to `C[Si](C)(C)O[Si](C)(C)C`, for which the Potency result was “inactive”.
With `O=C(O)c1ccccc1Nc1cccc(C(F)(F)F)c1` the entry was “inactive”.
With `CN(C)CCN(Cc1cccs1)c1ccccn1` the entry was “inactive”; with `O=C(/C=C/c1ccccc1)OCc1ccccc1`, “inactive”.
On to `CCCC(=O)O`, for which the Potency entry is “inactive”.
As to `C[C@]12CC[C@H]3[C@@H](CCC4=CC(=O)CC[C@@]43C)[C@@H]1CC[C@@H]2C(=O)CO`, the Potency entry was “inactive”.
On to `OC[C@H]1O[C@@H]2O[C@H]3[C@H](O)[C@@H](O)[C@@H](O[C@H]4[C@H](O)[C@@H](O)[C@@H](O[C@H]5[C@H](O)[C@@H](O)[C@@H](O[C@H]6[C@H](O)[C@@H](O)[C@@H](O[C@H]7[C@H](O)[C@@H](O)[C@@H](O[C@H]8[C@H](O)[C@@H](O)[C@@H](O[C@H]1[C@H](O)[C@H]2O)O[C@@H]8CO)O[C@@H]7CO)O[C@@H]6CO)O[C@@H]5CO)O[C@@H]4CO)O[C@@H]3CO`, for which the Potency result is “inactive”.
